In publication PMC7862700, “An all-to-all approach to the identification of sequence-specific readers for epigenetic DNA modifications on cytosine”:

Tests used:
Experiment in all cases: DAPPL (digital affinity profiling via proximity ligation, sequencing); 10 mM Tris-HCl pH 7.5, 50 mM NaCl, 1 mM DTT, 4% glycerol, room temperature, 30 min; GST-TFs on glutathione beads, 16-mer random dsDNA library, 0.1% formaldehyde crosslink after washing; high values mean tight binding
Details in all cases: protein: recombinant; tags: N-terminal GST; dsDNA, one strand shown
FEV = target: T1, FEV (Homo sapiens, UniProt Q99581 1-238)
T1 sequence: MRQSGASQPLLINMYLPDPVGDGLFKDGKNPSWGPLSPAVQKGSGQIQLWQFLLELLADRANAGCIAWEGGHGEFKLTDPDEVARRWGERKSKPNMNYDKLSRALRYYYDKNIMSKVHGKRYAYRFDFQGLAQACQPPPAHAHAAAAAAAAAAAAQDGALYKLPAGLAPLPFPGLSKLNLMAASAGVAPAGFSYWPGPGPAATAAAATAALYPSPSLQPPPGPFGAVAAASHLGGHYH
Method in brief: (§1)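 A tag-only sample was pooled with DNA-barcoded human transcription factors that had been expressed in yeast as GST fusions and captured on glutathione beads. The pools were incubated for 30 min at room temperature with 200 nmole of a random double-stranded 16-mer DNA library in Tris/NaCl/DTT/glycerol buffer, then washed, crosslinked with 0.1% formaldehyde, proximity-ligated (BsaI/T4 ligase, 1 h, 37 °C), PCR-amplified and sequenced on an Illumina NextSeq500. Binding signal is each hexamer's read frequency for a factor divided by its frequency for the tag-only sample.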

ETV5 = ETV5 (Homo sapiens, UniProt P41161 1-510)
Method in brief: as §1

ELF3 = target: T2, ELF3 (Homo sapiens, UniProt P78545 1-371)
T2 sequence: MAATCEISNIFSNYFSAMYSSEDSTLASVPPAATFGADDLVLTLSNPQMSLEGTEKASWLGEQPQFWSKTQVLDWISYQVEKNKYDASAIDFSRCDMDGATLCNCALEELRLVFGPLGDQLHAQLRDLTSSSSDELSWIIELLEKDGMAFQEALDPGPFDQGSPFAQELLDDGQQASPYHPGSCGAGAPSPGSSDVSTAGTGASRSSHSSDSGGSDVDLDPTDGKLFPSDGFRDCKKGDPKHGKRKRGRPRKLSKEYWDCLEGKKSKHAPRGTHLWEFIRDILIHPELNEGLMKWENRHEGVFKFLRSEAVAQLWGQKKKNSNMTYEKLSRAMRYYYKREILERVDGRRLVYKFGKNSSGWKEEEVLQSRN
Method in brief: as §1

SPDEF = target: T3, SPDEF (Homo sapiens, UniProt O95238 1-335)
T3 sequence: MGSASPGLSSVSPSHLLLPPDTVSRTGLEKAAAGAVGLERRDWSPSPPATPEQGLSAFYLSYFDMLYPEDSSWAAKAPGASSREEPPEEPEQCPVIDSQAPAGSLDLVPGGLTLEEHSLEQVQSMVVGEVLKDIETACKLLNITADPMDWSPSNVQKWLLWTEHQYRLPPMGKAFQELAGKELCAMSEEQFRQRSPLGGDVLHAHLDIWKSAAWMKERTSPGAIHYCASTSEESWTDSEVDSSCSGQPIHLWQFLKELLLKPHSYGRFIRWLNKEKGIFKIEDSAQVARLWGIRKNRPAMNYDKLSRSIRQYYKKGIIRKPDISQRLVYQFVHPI
Method in brief: as §1

ETV7 = target: T4, ETV7 (Homo sapiens, UniProt Q9Y603 1-341)
T4 sequence: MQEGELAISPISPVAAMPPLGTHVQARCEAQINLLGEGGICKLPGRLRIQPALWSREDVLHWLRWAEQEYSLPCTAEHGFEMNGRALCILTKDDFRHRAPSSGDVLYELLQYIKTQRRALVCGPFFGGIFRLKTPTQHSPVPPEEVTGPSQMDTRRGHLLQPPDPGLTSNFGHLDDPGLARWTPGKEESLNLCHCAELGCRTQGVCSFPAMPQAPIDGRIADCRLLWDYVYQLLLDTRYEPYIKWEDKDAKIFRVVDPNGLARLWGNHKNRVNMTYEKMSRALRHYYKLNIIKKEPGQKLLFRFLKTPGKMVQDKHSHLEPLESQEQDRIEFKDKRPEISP
Method in brief: as §1

Chain of ETV5 (P41161 whole entry): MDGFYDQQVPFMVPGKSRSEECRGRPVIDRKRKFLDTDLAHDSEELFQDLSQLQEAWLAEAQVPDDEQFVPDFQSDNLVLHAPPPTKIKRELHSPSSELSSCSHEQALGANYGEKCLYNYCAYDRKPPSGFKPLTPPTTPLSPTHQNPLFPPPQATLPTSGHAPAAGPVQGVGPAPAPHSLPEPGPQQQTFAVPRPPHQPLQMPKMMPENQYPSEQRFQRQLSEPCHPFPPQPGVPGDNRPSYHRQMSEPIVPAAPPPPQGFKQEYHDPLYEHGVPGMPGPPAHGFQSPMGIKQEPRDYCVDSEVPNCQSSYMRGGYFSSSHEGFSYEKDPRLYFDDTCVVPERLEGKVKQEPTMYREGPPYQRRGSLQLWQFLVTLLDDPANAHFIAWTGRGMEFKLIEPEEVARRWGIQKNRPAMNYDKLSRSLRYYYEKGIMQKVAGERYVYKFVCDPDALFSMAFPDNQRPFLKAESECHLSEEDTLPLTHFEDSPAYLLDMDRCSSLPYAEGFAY

TGACGG
binding signal (FEV): 1.06 fold enrichment (6-mer frequency, TF over GST control) | binding signal (ETV5): 1.04 fold enrichment (6-mer frequency, TF over GST control) | binding signal (ELF3): 1.06 fold enrichment (6-mer frequency, TF over GST control) | binding signal (SPDEF): 1.06 fold enrichment (6-mer frequency, TF over GST control) | binding signal (ETV7): 1.02 fold enrichment (6-mer frequency, TF over GST control)
